# Hits are enriched below; roughly 2.2% of the tested compounds scored in any of these assays.
# KLF5 inhibitor = suppresses KLF5 promoter-driven expression | DLD-1 KLF5 promoter-luciferase reporter, luminescence | inhibition, % at 5 µM | actives 0.23% (n = 290,000);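 active = inhibition above a per-plate limit of that plate's mean compound inhibition plus 3 SD, cut at about 60% in these data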;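 also: higher means less KLF5 promoter-driven luciferase light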
# BaF3 tox = counter-screen for JAK2V617F inhibitors: parental Ba/F3 viability inhibitors; inhibition, % at 5.6 µM; actives 1.1% (n = 220,000); CellTiter-Glo ATP luminescence;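 active = inhibition above a per-campaign cutoff, the mean inhibition of all tested compounds plus 3 SD, cut at about 27% in these data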
# aSyn 5UTR inh = MLPCN primary screen, SNCA 5' untranslated region | alpha-synuclein 5'UTR reporter, inhibitor activity | actives 0.82% (n = 300,000) | inhibition, % (tested at 7.5 µM) | AID 1813; in the data active = inhibition above about 60%; inconclusive = no clear call, values can overlap the other calls;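 also: H4 neuroglioblastoma cells stably carrying SNCA 5'UTR luciferase fusion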
# Ba/F3 V617F tox = reduce viability of Ba/F3 cells dependent on JAK2V617F; inhibition, % at 5.6 µM; Ba/F3 EpoR-JAK2V617F viability, ATP luminescence; actives 1.1% (n = 220,000);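 active = inhibition above the campaign mean plus 3 SD over all tested compounds, cut at about 24% in these data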;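 also: cytokine-independent growth of Ba/F3 cells driven by EpoR plus mutant JAK2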
# IEC-6 cytotox = counter-screen for KLF5 inhibitors: cytotoxicity in IEC-6 cells | inhibition, % at 5 µM | AID 1825 | IEC-6 cytotoxicity, luminescence viability | actives 0.78% (n = 290,000); in the data active = inhibition above about 22%
# APP 5UTR inh = APP translation inhibition; SH-SY5Y APP 5'UTR-luciferase reporter, luminescence; inhibition, % at 2 µM; actives 0.82% (n = 190,000);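 active = inhibition above a set limit, derived from the sample mean plus 3 SD, cut at about 45% in these data; inconclusive = one replicate passes the limit while the other fails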
# Numbers stand for hits; . = inactive; ? = inconclusive; / = no result given.
SMILES,KLF5 inhibitor,BaF3 tox,aSyn 5UTR inh,Ba/F3 V617F tox,IEC-6 cytotox,APP 5UTR inh
COc1ccc(C(=O)NN(C)c2nc(-c3ccccc3)nnc2C(F)(F)F)cc1,.,.,.,.,.,.
O=Cc1s/c(=N\S(=O)(=O)c2ccccc2)n(CCCCl)c1Cl,.,.,69.8,.,.,94.7
CC1(C)CC(=O)c2sc(NC(=O)C(C)(C)C)nc2C1,.,.,.,.,.,.
Cc1onc(-c2c(Cl)cccc2Cl)c1C(=O)N/N=C(\N)COc1ccc(Cl)cc1,.,.,89,.,.,.
Cc1cc(C(F)F)n2nc(C(=O)Nc3cccnc3Cl)nc2n1,.,94.9,.,.,.,.
COc1cc(C2/C(=C(\O)c3ccc4c(c3)OCCO4)C(=O)C(=O)N2Cc2ccco2)cc(OC)c1OC (centres undefined),.,/,/,/,.,/
CC(=O)N1C=Cc2c(c(C)c3c([nH]c4ccccc43)c2C)C1,.,68.6,/,79.7,69.3,/
COc1ccc(C2NC(c3ccc(OC)cc3)C(C)C(=O)C2C)cc1 (centres undefined),.,/,.,/,.,/
Clc1cccc(C[n+]2cc(-c3ccccc3)n3c2CCC3)c1,.,65,.,65,.,.
OCCN1CCN(CC/C=C2/c3ccccc3CSc3ccccc32)CC1,/,/,103,/,/,/
Cc1ccc(C)c(OCCC(=O)OCC(=O)Nc2cccc(S(=O)(=O)N3CCCC3)c2)c1,/,/,.,/,/,/
O=C1OCCC1Sc1nnc(-c2ccc(Cl)cc2Cl)o1 (centres undefined),.,.,90,.,.,/
OC(COc1ccccc1)CN1CCCCCC1 (centres undefined),.,81,.,.,.,.
O=C(OCCN1CCN(C2=NS(=O)(=O)c3ccccc32)CC1)c1cccc(Br)c1,.,/,.,/,.,/
COc1ccc(C2c3ccc4ccccc4c3Oc3ncn(CCN4CCOCC4)c(=N)c32)cc1OC (centres undefined),.,.,105.4,.,.,/
CCN(CC)S(=O)(=O)c1cccc2cccnc12,.,.,.,.,.,.
CCCn1c(=O)c(C(=O)NNS(=O)(=O)c2ccc(NC(=O)OC)cc2)c(O)c2ccccc21,.,/,.,/,.,/
CCOC(=O)c1ccc2c(c1)n(CC)c(/C=C/Nc1ccccc1)[n+]2CC,.,50,.,36,.,.
Cc1cc(C(=O)N/N=C/c2cc(Br)cc(Br)c2OC(=O)c2ccccc2)n[nH]1,.,.,89.3,.,.,.
CN=c1scc(-c2ccco2)n1/N=C/c1ccc(O)c(O)c1,.,53.6,.,99.6,.,.
O=c1oc(-c2cccs2)nc2ccccc12,.,.,.,.,.,.
O=S(=O)(c1ccc(F)cc1)c1snnc1-c1ccccc1,.,68,.,61,.,93
CC1=NNC(=O)C1CC(=O)N/N=C/C=C/c1ccccc1 (centres undefined),.,.,.,.,.,/
O=S1(=O)CCS(=O)(=O)C1c1ccccc1,/,/,.,/,/,/
N/C(=N\NS(=O)(=O)c1ccc(Cl)cc1)c1ccccn1,/,/,.,/,/,/
SMILES,KLF5 inhibitor,BaF3 tox,aSyn 5UTR inh,Ba/F3 V617F tox,IEC-6 cytotox,APP 5UTR inh
C/C(=N/NC(=O)CNS(=O)(=O)c1ccc(C)cc1)c1cccc([N+](=O)[O-])c1,.,.,.,.,.,.
COc1ccc(S(=O)(=O)Nc2ccccn2)cc1,.,/,.,/,.,/
C=CC[N+](C)(C)C/C(Cl)=C(\Cl)c1ccccc1,.,27.3,.,25.6,.,.
CCOC(=O)c1ccc(S(=O)(=O)N2CCN(c3ccccn3)CC2)cc1,.,/,.,/,.,/
Cc1ccc(Cl)cc1NC(=O)C(=O)N/N=C/c1ccc2c(c1)OCO2,.,/,/,/,.,/
Cc1c(Cl)cccc1N=C(N)N=C(N)N,.,81,.,.,.,.
Cc1nnc(SCC(=O)Nc2nsc(-c3ccccc3)n2)s1,.,.,.,.,.,.
Cc1ccccc1N/C(=N/S(=O)(=O)c1cc(F)ccc1F)c1ccccc1,.,/,.,/,.,/
COc1ccc2[nH]c(=O)c(CN(Cc3cccs3)S(=O)(=O)c3c(C)ccc4nsnc34)cc2c1,.,.,89,.,.,.
N#Cc1c(NC(=O)CCCC(=O)O)sc2c1CCCCC2,.,.,90.3,.,.,46.0
O=C(Nc1cccc(S(=O)(=O)N2CCOCC2)c1)C1=NN(c2ccccc2)C(=O)CC1,.,/,.,/,.,/
O=C(Cn1c(-c2ccccc2)c[n+]2ccsc12)c1ccccc1,.,60,.,70,.,.
O=C1[C@H]2[C@@H](c3ccc(F)cc3)N3C(=O)N(c4ccc(Br)cc4)C(=O)[C@@]3(Cc3ccccc3)[C@H]2C(=O)N1C1CCCCC1,.,/,.,/,.,/
Cn1c(=O)c(S(=O)C2CCCCC2)c(O)c2ccccc21 (centres undefined),/,/,.,/,/,/
Cc1sc2ncnc(N/N=C/c3cccc(O)c3)c2c1C,.,.,.,.,.,.
COc1ccc2cc(/C=N/NC(=O)c3ccc(CN(c4cccc(Cl)c4Cl)S(C)(=O)=O)cc3)c(Cl)nc2c1,.,.,67,.,.,.
CC(C)C[C@H](NC(=O)c1nc[nH]c1C(=O)N1CCN(C(=O)OC(C)(C)C)CC1)C(=O)OC(C)(C)C,.,.,.,.,.,52
Cc1nc(CN(C)C(=O)c2cc(COc3ccc4ncccc4c3)on2)cs1,.,38,.,.,.,.
CCOc1ccc(CCNC(=O)COC(=O)CNS(=O)(=O)c2ccc(NC(C)=O)cc2)cc1OCC,/,/,.,/,/,/
CCCCn1c(N)c(N(CC)C(=O)CCNC(=O)NC23CC4CC(CC(C4)C2)C3)c(=O)[nH]c1=O,.,/,.,/,.,/
O=C(COC(=O)c1cnccn1)c1ccc(C2CCCCC2)cc1,.,/,.,/,.,/
O=C(O)CCC(=O)NNc1nc2ccccc2nc1-c1ccccc1,.,90.0,.,.,.,.
Cc1ccc(-c2cc(C(=O)N3CCOCC3)no2)cc1,.,/,66.9,/,.,/
COc1ccc(-c2nc(NC(=O)C3CC(=O)N(c4ccc5c(c4)OCCO5)C3)sc2C)cc1 (centres undefined),.,53,.,45,.,.
Cc1ccc2nc(-c3ccccc3)cc(C(=O)N3CCc4ccccc4C3)c2c1,.,.,.,.,.,46.6
SMILES,KLF5 inhibitor,BaF3 tox,aSyn 5UTR inh,Ba/F3 V617F tox,IEC-6 cytotox,APP 5UTR inh
O=CNCCCc1nc2ccccc2n1CCc1ccccc1,.,/,.,/,.,/
O=C(NCc1cccs1)c1nc2c(nnn2Cc2ccccc2Cl)c(=O)[nH]1,.,.,77.0,.,.,.
O=S(=O)(NCCN1CCOCC1)c1cc(Cl)c(Cl)cc1Cl,.,/,.,/,.,/
Cc1c(C(C)C)c(=O)n(-c2ccc(S(=O)(=O)NC3CCCCC3)cc2)n1C,.,41,.,37,.,.
NC(N)=NC(N)=Nc1cccc2ccccc12,.,.,.,.,.,/
Cc1ccc2nc(N(CCCN(C)C)C(=O)c3cc(-c4cccs4)nc4ccccc34)sc2c1,.,/,67,/,.,/
NC(=O)NC(CC(=O)OCC(=O)NC(=O)NCc1ccco1)c1ccc(Cl)cc1 (centres undefined),.,.,.,.,.,55
CCC(C(=O)c1ccccc1)N(C(=O)c1ccccc1Cl)N1C(=O)C2C3C=CC(C3)C2C1=O (centres undefined),.,94.6,.,.,.,.
COC(=O)CCCC(=O)N1CCCC(N(C)CCc2ccccc2)C1 (centres undefined),.,/,.,/,.,/
O=C1C2C3C=CC(C4CC34)C2C(=O)N1CCCCN1CCN(c2ccc(F)cc2)CC1 (centres undefined),/,/,.,/,/,/

# High-throughput results as filed in PubChem.
